Hit rate of the full screen: of about 370,000 compounds, about 3,700 (1%) were called active. For the sample, actives were picked, then their nearest neighbours and some compounds at random. A number with no mark means an inactive call.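 Rule for the calls: active = activation above the mean over all tested compounds plus 3 SD (cut at about 0.9% in these data); inactive = the rest.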
What follows are molecules tested on Nuclear hormone receptor DAF-12 (Strongyloides stercoralis) (assay: ssDAF-12 driven luciferase reporter activation – cell-based, luminescence, HEK293, GRIP1 co-expression, lit1-tk-luc, primary screen (AID 652126;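 note: 0% = DMSO-only wells and 100% = 3 µM delta7-dafachronic acid wells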)). Conditions: HEK293 ssDAF-12/GRIP1 lit1-tk-luc reporter, at 6.8 µM, stronger effect = higher value, % of 3 µM dafachronic acid response.
CCOC(=O)[C@]12CCCC=C1N(CCCOC)C(=O)[C@@H]2CC(=O)N1CCOCC1 was tested, and the activation was -1.03%. CCC(CO)Nc1cccc2c1S(=O)(=O)N(Cc1cn(Cc3ccccc3C(F)(F)F)nn1)Cc1ccccc1O2 (stereo unspecified) showed an activation of -1.78%. For Cc1ccc(-n2c(SCC(=O)Nc3cccc4ccccc34)nnc2-c2ccccn2)cc1, the activation was -1.66%. O=C(CSc1nc2sc3c(c2c(=O)n1-c1ccccc1)CCCC3)NN=Cc1ccc(OCc2ccccc2)cc1 was tested, and the activation was -0.96%. With CCCCCCCCNS(=O)(=O)/C=C/c1cc(C)ccc1CNC(=O)OC(C)(C)C the activation was -2.15%. Molecule O=C(NC(=S)Nc1cccc2c(O)cccc12)c1cccc(Br)c1 has an activation of -1.15%. Work on O=C(Nc1ccc(F)cc1)c1cc2c(s1)CCCC2 yielded an activation of 0.25%. Molecule O=C(c1c[nH]c2ccccc12)N1CCC(Oc2cccnc2)CC1 has an activation of -1.03%. Work on CN[C@H]1C[C@H]2c3cc(N4CCOCC4)ccc3CCN2C[C@H]1[C@H](C)O yielded an activation of -1.27%. In the case of CCC(C)(C)NC(=O)CN(C(=O)CCC(=O)Nc1nccs1)c1ccc2c(c1)OCO2, the activation is reported as 1.27% (active). Molecule COc1ccc(C(=O)O)cc1S(=O)(=O)NC1CCN(Cc2ccccc2)CC1 has an activation of -1.42%. With O=C1Nc2ccccc2OC1CC(=O)N1CCCCCCC1 (stereo unspecified) the activation was -0.55%. In the case of CC(=O)N1CCCN(C2=Nc3ccccc3Sc3ccccc32)CC1, the activation is reported as -1.69%. With O=C1CC[C@@]23CCCN2C(=O)CCC[C@H]3[C@H]1Cc1ccccc1 the activation was -1.31%. Work on CCCn1nc(C(=O)NNC(=O)CSCC(=O)Nc2cc(C)on2)c2ccccc2c1=O yielded an activation of -0.87%. In the case of COCCCNC(=O)C[C@H]1C[C@@]2(C(=O)OC)C(=C[C@H](C(C)(C)C)O[C@@H]2C)N(Cc2ccc(Cl)cc2Cl)C1=O, the activation is reported as -0.31%. Molecule CCn1c(NC(=O)c2nn(C)cc2Br)nc2ccccc21 has an activation of -0.8%. In the case of CCc1ccc(NC(=O)CC2C(=O)NCCN2C(=S)Nc2ccccc2)cc1 (stereo unspecified), the activation is reported as -1.42%. Cc1nnsc1C(=O)Nc1cccc(Cl)c1C was tested, and the activation was -1.69%. O=C(Nc1nc2ccc(Cl)cc2s1)c1cc(-c2ccc(Cl)cc2)nc2ccccc12 was tested, and the activation was 0.48%. O=C(CNS(=O)(=O)c1ccccc1F)N1CCN(c2ccccn2)CC1 gave an activation of -1.72%. In the case of COc1ccc(C2CC(c3cccs3)=Nc3ccccc3S2)cc1OC (stereo unspecified), the activation is reported as 1.64% (active). With CC(C)C(=O)Nc1ccc2c(c1)oc1ccccc12 the activation was 1.28% (active). For Cc1ccc(NC(=O)c2cc(C)nn2-c2ccccc2)c(C)c1, the activation was -1.78%. Brc1ccc2nc(N3CCCC3)sc2c1 was tested, and the activation was 1.8% (active). CCN(Cc1ccccc1)C(=O)CSc1nc(C)cc2c1C(=O)OC2 was tested, and the activation was -0.86%. In the case of COC(=O)C1CCN(C(=O)c2cc(=O)[nH]c3ccccc23)CC1, the activation is reported as 1.33% (active). In the case of CCOC(=O)[C@]12CCCCC/C=C\1N(Cc1ccc(OC)cc1)C(=O)[C@H]2CC(=O)N1CCOCC1, the activation is reported as -0.98%. Cc1ccc(S(=O)(=O)N2[C@@H](c3ccccc3F)C(C(=O)O)=CC[C@H]2c2ccc(Cl)cc2)cc1 was tested, and the activation was -1.05%. O=S1(=O)c2c(cccc2N2CC[C@H](O)C2)O[C@@H]2CCN1C2 gave an activation of -0.61%. Cc1ccc(NC(=O)c2cc([N+](=O)[O-])ccc2Cl)c(O)c1 was tested, and the activation was 1.5% (active). Work on Cc1ccc(S(=O)(=O)N2CCN(CC(=O)N/N=C/c3ccc(Br)s3)CC2)cc1 yielded an activation of -1.5%. With NC(=O)c1c(Nc2nc3c(F)cccc3s2)sc2c1CCCC2 the activation was 1.29% (active). Work on O=C(C1CCN(C2CCN(Cc3ccc4cc(F)ccc4n3)CC2)CC1)N1CCCC1 yielded an activation of 0.06%. O=C(NCCCc1ccccc1)c1cc(COc2c(F)cccc2F)on1 gave an activation of -0.16%. Molecule COc1ccc(Nc2cc(=O)n(-c3ccccc3)c3c2c(=O)n(C)c(=O)n3C)cc1 has an activation of -0.93%. Work on CCOC(=O)/C=C/c1ccccc1O yielded an activation of -1.38%. For CCOC(=O)[C@]12CCCCC/C=C\1N(Cc1ccc(OC)cc1)C(=O)[C@H]2CC(=O)NCc1ccc(C)o1, the activation was -1.69%. C/C=C/C(=O)OCc1csc(CC(=O)Nc2ccccc2C)n1 showed an activation of -0.39%. Cc1cccc(C2c3[nH]c4ccccc4c3CCN2C(=O)c2cc(-c3cccn3C)n[nH]2)n1 (stereo unspecified) showed an activation of -0.27%. CNc1ccc([N+](=O)[O-])cc1C(=O)O showed an activation of -1.81%. CN(C)c1nc(N)nc(CSc2ccccn2)n1 was tested, and the activation was -1.25%. With COc1ccc(Cn2cc(COC(=O)N(C)Cc3ccccc3)nn2)cc1 the activation was -1.12%. CN1C(=O)c2cc(NS(C)(=O)=O)ccc2OC[C@@H]2O[C@@H](CC(=O)NCc3ccc(-c4ccccc4)cc3)CC[C@H]21 was tested, and the activation was -1.43%. Work on COc1ccc([C@H]2CC(=O)C=C(c3ccc(C)cc3)C2)cc1 yielded an activation of -0.86%. CCOC(=O)c1c(/N=C/c2cc(C)ccc2O)sc2c1CCC2 gave an activation of -1.3%. CCc1ccc2oc(-c3ccc(N)cc3)nc2c1 was tested, and the activation was 1.77% (active). Cc1c(C(=O)NC2CCCCC2)oc2ccccc12 was tested, and the activation was -0.81%. With CCOC(=O)c1c(NC(=S)Nc2ccccc2C)sc2c1CCC2 the activation was 1.91% (active). COc1ccc(C(=O)CSc2nnc(-c3cnccn3)n2-c2ccc(C)cc2)cc1 gave an activation of -1.18%. In the case of CCOC(=O)[C@@]12CCC3=C1N(CCC3)C(=O)[C@H](CC(=O)N1CCN(C(=O)c3ccco3)CC1)C2, the activation is reported as -0.8%. Cc1ccc(C)c(-n2c(SCC(=O)O)nc3sc4c(c3c2=O)CCCC4)c1 gave an activation of -1.01%. In the case of Cn1c(SCC(=O)c2cccs2)nnc1-c1ccco1, the activation is reported as -0.1%. In the case of COc1ccc(C(=O)Nc2sc(C)c(C)c2CN2CCOCC2)cc1, the activation is reported as 1.65% (active). Molecule C=C(C)C#CC(Cc1ccccc1)NCC1CC1 (stereo unspecified) has an activation of -1.12%. Molecule O=C(NC1CCCCN(Cc2ccc(Cl)cc2)C1=O)c1ccc(Br)cc1 (stereo unspecified) has an activation of -1.36%. In the case of CC(=O)Nc1ccc(S(=O)(=O)NC(C)C(=O)OCC(=O)NC2CCCC2)cc1 (stereo unspecified), the activation is reported as -0.65%. With Cc1cc(NC(=O)c2ccco2)c(=O)n(Cc2c(F)cccc2Cl)c1 the activation was -1.23%. For COC(=O)C12C=C3CC(c4ccccc4)=C3C(=O)N1Cc1[nH]c3ccccc3c1C2 (stereo unspecified), the activation was -1.07%. With COC(=O)[C@@]12CCCCC3=C1N(CCC3)C(=O)[C@H]2CC(=O)NCc1cccc2ccccc12 the activation was -0.9%. COC(=O)[C@]12C[C@H](CC(=O)NCCCN3CCCC3=O)C(=O)N(CCc3ccc(OC)c(OC)c3)C1=C[C@H](COCc1ccccc1)O[C@@H]2C was tested, and the activation was -0.18%. O=c1onc(-c2cccs2)n1Cc1ccccc1 was tested, and the activation was -1.05%. With Cc1cc(S(=O)(=O)N2CCOCC2)ccc1OCC(=O)Nc1cccc(C(F)(F)F)c1 the activation was -1.62%. In the case of c1ccc(C2=Nc3cccc4cccc(c34)N2)cc1, the activation is reported as 1.19% (active). COC(=O)[C@]12C[C@H](CC(=O)NCCc3ccccc3OC)C(=O)N(Cc3ccco3)C1=C[C@H](C(C)C)O[C@@H]2C1CC1 showed an activation of -1.3%. O=C(CSc1nnc(-c2ccccn2)n1-c1ccc(Cl)cc1)Nc1ccccc1-c1ccccc1 showed an activation of -1.33%. O=C(O)CC(Cc1ccccc1)C(=O)Nc1ccc([N+](=O)[O-])cc1 (stereo unspecified) was tested, and the activation was -1.24%. O=C(OCc1cn(-c2ccc(Cl)c(Cl)c2)nn1)c1ccccc1Cl gave an activation of -1.04%. For CCCC[C@H](C(=O)N(CC)c1ccccc1)[C@@H](O)c1ccc2ccccc2c1, the activation was -1.15%. In the case of CC(C)(C)NC(=O)Cn1cnc2cc([N+](=O)[O-])ccc2c1=O, the activation is reported as -1.52%. In the case of CCN(C(=O)[C@@H](C1CC1)[C@@H](O)c1ccc2ccccc2c1)c1ccccc1, the activation is reported as -1.3%. For CC(NC(=O)c1ccccc1C(=O)O)c1ccc(-n2ccnc2)cc1 (stereo unspecified), the activation was 0.93% (active). For CC(C)Cc1cc(C(=O)NCCc2ccccc2)no1, the activation was 1.34% (active). CCOC(=O)CC1(NC(=O)c2cc(COc3cncc(Cl)c3)on2)CCCCC1 was tested, and the activation was -1.57%. O=C1C(=O)N(Cc2ccc(-c3ccsc3)cc2)c2ccc(OC(F)(F)F)cc21 showed an activation of -0.76%. Molecule COc1ccc(-n2c(SCC(=O)NC3CCCC3)nnc2-c2ccncc2)cc1 has an activation of -0.71%. COc1ccccc1C(=O)CSc1nnc(-c2ccccn2)n1-c1ccccc1 gave an activation of -1.43%. COC(=O)c1ccc(-n2cnc3ccccc32)nc1 showed an activation of -0.78%. With Cc1ccc(-n2c(SCC(=O)Nc3cccc4ccccc34)nnc2-c2ccco2)cc1 the activation was -0.86%. With C=CCn1c(SCC(=O)NCC2CCCO2)nc2sc(C)c(C)c2c1=O (stereo unspecified) the activation was 2.74% (active). For COc1ccc(CSc2nnc(-c3cccc(C)c3)n2C)cc1, the activation was -1.19%. For COc1ccccc1Cc1c(-c2ccc(F)cc2)nc2ccc(C)cn12, the activation was 0.07%. Molecule COC(=O)C1CN(CC(C)C)CCS(=O)(=O)N1Cc1ccc(F)cc1 (stereo unspecified) has an activation of -1.13%. Cc1ccc(Cn2cc(CN3[C@@H](CC(C)C)COc4ccc(Cl)cc4S3(=O)=O)nn2)cc1 showed an activation of -1.11%. O=C(O)c1n[nH]nc1-c1ccccc1 was tested, and the activation was -1.32%. Nc1nonc1C(=O)NCCc1ccccc1 was tested, and the activation was -1.42%. In the case of CN1C(=O)/C(=C\c2cc(Br)cs2)c2ccccc21, the activation is reported as 1.58% (active). For Cc1ccc(NC(=O)CN2CCc3ccccc3C2)cc1C, the activation was 1.3% (active). CN(Cc1c(F)cccc1Cl)C(=O)CNC(=O)c1ccc2c(c1)OCO2 showed an activation of -0.2%. Cc1ccc(SCCC(=O)NC(C(C)C)C(C)C)cc1 showed an activation of -1.68%. Fc1ccc(-c2nnc(CSc3nnc(-c4ccc5c(c4)OCO5)o3)o2)cc1 showed an activation of -1.18%.
